{"source": "PubChem BioAssay AID1224855", "about": "(National Center for Advancing Translational Sciences (NCATS), 2016)", "note": "Inconclusive results are not listed. A call without a number means that no potency is given here. Calls of active or inactive are those of the source. The call rests on the fitted dose curve; in most records, active means well fitted inhibition curve with a large enough effect; inconclusive means small, poorly fitted or top-dose-only effect; inactive means no such curve, though single readings can be large or run the other way."}
{"assay": "Confirmation assay for measurement of the activity of small molecule inhibitors on Zika virus induced Caspase-3 activity in human iPSC derived neural progenitor cells (hNPCs)", "conditions": "hNPC ZIKV-induced caspase-3/7, Caspase-Glo luminescence, 6 h; series mostly up to 46.1 µM", "text": "National Center for Advancing Translational Sciences [NCATS] Johns Hopkins University School of Medicine Florida State University Assay Overview: Increase in the Caspase-3 activity indicates an activation of apoptosis cell death pathway caused by Zika virus infection in certain types of neuronal cells including human neural progenitor cells (hNPCs), astrocytes, and astrocytoma cell line (SNB-19). This cell-based caspase-3 activity assay measures the increased caspase-3 activity in the human iPSC derived neural progenitor cells (hNPCs) after a 6-hour Zika virus infection with a luminescence readout. A decrease in the luminescence signal in this assay by small molecule treatment indicates an inhibitory effect of that small molecule on the Zika virus induced caspase-3 activity that may correlate with its effect on reduction of Zika virus caused cell death.\nAssay Protocol Summary: The medium for hNPCs consists of DMEM/F12, N2 supplement (ThermoFisher, Cat.# 17502048), NEAA (ThermoFisher, Cat. # 11140050), 2 ug/ml heparin, 2 uM cyclopamine, and B27 (ThermoFisher, Cat. # 17504044). A Caspase-Glo 3/7 assay kit (catalog number G8092; Promega, Madison, WI) was used to detect caspase-3 activity induced by Zika virus infection in human cells. The reagent mixture was reconstituted as described in the protocol from the manufacturer. Polystyrene tissue culture treated and PDL coated white plates were obtained from Greiner Bio-One (Monroe, NC). Cells were seeded in 384- or 1536-well assay plates and cultured at 37 C with 5% CO2 for 16 to 20 hours. The typical cell seeding density in the 1536-well plate assay is 350 cells/well in 3 ul medium for hNPCs in tissue culture treated plates. Compounds were added to cells and incubated for one hour before addition of ZIKV solution to cells (2 FFU/cell). After incubation at 37 C with 5% CO2 for 6 hours, the reagent mixture of Caspase-Glo 3/7 assay kit was added to each well, followed by incubation at room temperature for 30 minutes. The luminescence intensity of the assay plates was measured using a ViewLux plate reader (PerkinElmer). Data were normalized by using the cell-containing wells without ZIKV as a negative control (0% induction of caspase 3/7 activity) and wells containing ZIKV infected cells (Caspase-3 activity induced) as a positive control (100% induction of caspase 3 activity). The percentage inhibitions of the increased Caspase-3 activity by small molecule inhibitors were then calculated."}
{"smiles": "O=C1CCC[C@@H]2[C@H]3CCCN4CCC[C@@H](CN12)[C@@H]34", "Potency": "inactive"}
{"smiles": "O=S(=O)(CC1CS1)c1ccc(Oc2ccccc2)cc1", "note": "(centres undefined)", "Potency": "inactive"}
{"smiles": "CC[n+]1c(-c2ccccc2)c2cc(N)ccc2c2ccc(N)cc21", "Potency": "inactive"}
{"smiles": "Oc1ccc([C@H]2CNCc3c2ccc(O)c3O)cc1O", "Potency": "inactive"}
{"smiles": "O=C(Nc1ccc(Br)cc1)c1cc(Br)cc(Br)c1O", "Potency": "13.8 µM (active)"}
{"smiles": "COC1(CS(=O)c2ccccc2)CCN(CCc2c[nH]c3ccc(F)cc23)CC1", "note": "(centres undefined)", "Potency": "inactive"}
{"smiles": "CC(C)[N+](C)(CCC(C(N)=O)(c1ccccc1)c1ccccc1)C(C)C", "Potency": "inactive"}
{"smiles": "O=C1C=CC[C@@H]2[C@H]3CCCN4CCC[C@@H](CN12)[C@@H]34", "Potency": "inactive"}
{"smiles": "CC(C)[C@H]1C(=O)N[C@H](CO)Cc2c[nH]c3cccc(c23)N1C", "Potency": "inactive"}
{"smiles": "O=c1c2ccccc2[se]n1-c1ccccc1", "Potency": "7.74 µM (active)"}
{"smiles": "COc1cccc2c1C(=O)c1c(O)c3c(c(O)c1C2=O)C[C@@](O)(C(=O)CO)CC3OC1CC(N2CCOC(OC)C2)C(O)C(C)O1", "note": "(some centres undefined)", "Potency": "inactive"}
{"smiles": "CC(C)N[C@@H]1CCn2c(=O)[nH]c3cccc(c32)[C@@H]1O", "Potency": "inactive"}
{"smiles": "CC(O)CN1CCN(CC(=O)[O-])CCN(CC(=O)[O-])CCN(CC(=O)[O-])CC1.[Gd+3]", "note": "(centres undefined)", "Potency": "inactive"}
{"smiles": "COP(=S)(OC)SCN1C(=O)c2ccccc2C1=O", "Potency": "inactive"}
